Measured values as given in PubChem BioAssay AID488890 (Southern Research Specialized Biocontainment Screening …, 2010).
Out of some 320,000 compounds screened, about 1,300 (0.41%) were called active. Roughly 3% stayed inconclusive and do not appear here. The rule behind the calls is not given here. Not all results are given here. Potency and affinity values are given separately.

Experiment: growth inhibition of non-replicating M. tuberculosis (AID 488890);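 note: plate controls were DMSO cells for no effect and high antibiotic wells for full effect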
Details: Mycobacterium tuberculosis non-replicating, at 25 µM, stronger effect = higher value

Row | SMILES | inhibition [%]
1 | CC(=O)Nc1sc(C)c(C)c1C(=O)OCC(=O)Nc1ccccc1 | 6.17
2 | CSc1ncccc1C(=O)OCc1ccc([N+](=O)[O-])cc1 | 39.8
3 | COc1ccc(C(=O)N/N=C2\CCc3ccccc32)cc1OC | -1.04
4 | Cc1cccc(NC(=O)C[n+]2ccccc2)c1 | 16.1
5 | Cc1c(NC(=O)COC(=O)c2cc(-c3ccc(-c4ccccc4)cc3)nc3ccccc23)c(=O)n(-c2ccccc2)n1C | -36
6 | NC(=O)c1nsc(C(=O)N(c2cccc(F)c2)C(C(=O)NCC2CCCO2)c2c[nH]c3ccccc23)c1N (centres undefined) | 29.5
7 | CC1=NN(C(=O)c2ccco2)C(O)(c2ccccc2)C1 (centres undefined) | 70.5
8 | O=C(c1ccco1)N1N=C(c2ccc(Cl)cc2)CC1(O)C(F)(F)F (centres undefined) | 58
9 | CC1=NN(C(=O)Cc2ccccc2)C(O)(c2cccnc2)C1 (centres undefined) | -2.18
10 | O=C(c1ccccc1)N1N=C(c2ccc(F)cc2)CC1(O)C(F)(F)F (centres undefined) | 67.9
11 | C=CCn1c(SCC(=O)Nc2ccccc2OC)nc2c([nH]c3ccccc32)c1=O | -4.69
12 | COc1ccccc1-c1nnc(SCc2nc3ccccc3[nH]2)n1C | 25.9
13 | O=C(Nc1cccc(F)c1)Nc1ccc2c(c1)C(=O)OC2 | -9.41
14 | Cc1cccc(C)c1OCC(=O)NCC1COc2ccccc2O1 (centres undefined) | -21
15 | CCN1CCN(c2ccc(NC(=O)c3ccco3)cc2Cl)CC1 | -16.6
16 | CCOC(=O)Cc1c(C)nc2c(C#N)c[nH]n2c1=O | -14.1
17 | CCOC(=O)Cc1cc(=O)n2[nH]cc(-c3ccc(Cl)cc3)c2n1 | 81.6
18 | CCOC(=O)Cc1c(C)nc2c(-c3ccccc3)c(C)[nH]n2c1=O | 23.1
19 | CCOC(=O)Cc1c(C)nc2c(-c3cccc(Br)c3)cnn2c1C | -10.5
20 | CC1=CC(C)(C)Nc2ccc(OS(=O)(=O)c3ccc(C)cc3)cc21 | -0.67
21 | CN(C)S(=O)(=O)n1ccnc1 | -7.18
22 | c1cnc2nc(-c3ccc4c(c3)OCO4)cn2c1 | 14.6
23 | Oc1ccc(-c2nc3ncccn3c2Nc2ccc3c(c2)OCO3)cc1 | 0.55
24 | COCCn1c(SCC(=O)NC(=O)NC2CCCC2)nc2ccccc2c1=O | -3.24
25 | CN(C)CCCNC(=O)CC1C[C@H](C(=O)N2CCOCC2)[C@@]2(CCC3CCCC3)c3[nH]c4ccccc4c3CCN2C1=O (some centres undefined) | 48.7

Row | SMILES | inhibition [%]
26 | Cn1nnc(NCc2cc(Br)ccc2OCc2cccs2)n1 | 24.3
27 | C=CCOc1ccc(Br)cc1CNC(C)(C)C | 54.2
28 | CC(C)COc1ccc(Br)cc1CNC(C)(C)C | 72
29 | CC(C)(C)NCc1ccccc1OCc1cccs1 | 6.2
30 | CC1CCCCN1CCn1c(=S)[nH]c2cc3c(cc2c1=O)OCO3 (centres undefined) | 9.55
31 | Cc1c(/C=C2\NC(=O)NC2=O)c2ccccc2n1C | 16.4
32 | O=c1cc(O)n(Cc2ccc(F)cc2)c(=O)[nH]1 | -1.55
33 | CCOCCCNC(=O)C1CCC(CNS(=O)(=O)c2cccc3nsnc23)CC1 (centres undefined) | -10.5
34 | COc1ccc(C(=O)c2cc3cccc(OC)c3o2)cc1 | 70.7
35 | COc1cccc2cc(C(=O)c3ccccc3)oc12 | 77.7
36 | O=C(COc1ccccc1Cl)N1CCN(C(=O)c2ccco2)CC1 | 6.78
37 | CCOCCOC(=O)c1[nH]c2c(c1C)C(=O)CC(c1cccs1)C2 (centres undefined) | 5.49
38 | Cc1[nH]c2ccc(Br)cc2c(=O)c1CN1CCCCC1 | 6.69
39 | CO/N=C/CC(=O)Nc1ccc(F)cc1F | -1.66
40 | O=C(O)CC(Cc1ccc(Cl)cc1)C(=O)Nc1ccc([N+](=O)[O-])cc1 (centres undefined) | 7.55
41 | O=C(C/C=N\OCc1ccc(Cl)cc1Cl)Nc1ccccc1 | 55.5
42 | O=C(CCNC(=O)c1ccc([N+](=O)[O-])cc1)Nc1ccc(F)cc1F | 69.1
43 | O=C(Cc1ccc([N+](=O)[O-])cc1)Nc1ccc(Cl)cc1 | 12.6
44 | COC(=O)C(/C=N/OCc1ccc([N+](=O)[O-])cc1)NC(=O)c1ccccc1 (centres undefined) | 1.7
45 | O=C(NCCCCc1ccccc1)C1CC(c2cccc(F)c2)=NO1 (centres undefined) | 9.38
46 | Nn1c(-c2ccccc2)nc2ccccc2c1=O | -12.5
47 | O=C(O)c1cnc(-c2ccccc2)nc1Sc1cccc(Cl)c1 | 53.3
48 | CCC(CC)NC(=O)COC(=O)c1cc(SC)ccc1Cl | 28.5
49 | CCOc1ccccc1N1CCN(CC(O)COC2CCCc3ccccc32)CC1 (centres undefined) | 59.7
50 | CN(C)C(=O)CSc1nnc([C@H](Cc2c[nH]c3ccccc23)NC(=O)OC(C)(C)C)o1 | -0.86

Row | SMILES | inhibition [%]
51 | CC(CCc1ccc(O)cc1)NC1c2ccccc2-c2ccccc21 (centres undefined) | 43.3
52 | CC(C)=N/N=C1\NC(=O)C(C)S1 (centres undefined) | 54
53 | O=C(CNC(=O)N1CC(=O)Nc2ccccc21)Nc1ccccc1F | -10.2
54 | COc1ccc(/C=C2\SC(=N)N(c3nccs3)C2=O)cc1OC | -5.11
55 | N=C1S/C(=C\c2ccco2)C(=O)N1c1ccc2c(c1)OCO2 | 0.43
56 | CN(C1CCCCC1)S(=O)(=O)c1cccc(C(=O)Nc2ccccn2)c1 | 25.5
57 | CCOP(=O)(Cc1cc(C(=O)CC)c(C)o1)OCC | -21.9
58 | Cc1ccc(Sc2ncccc2[N+](=O)[O-])cc1 | 23.3
59 | O=c1ccnc(Sc2ncccc2[N+](=O)[O-])[nH]1 | 37.6
60 | CC(C)(C)c1csc(Sc2ncccc2[N+](=O)[O-])n1 | 19.4
61 | O=[N+]([O-])c1cccnc1Sc1ccc(F)cc1 | 18.3
62 | CCn1c(=O)n(-c2ccc(Cl)cc2)c(=O)c2c3c(sc21)COC(C)(C)C3 | 5.56
63 | O=C(COC(=O)Cc1ccsc1)Nc1ccc(Cl)cc1F | 70.1
64 | CC(C)(C)OC(=O)CNC(=O)c1[nH]cnc1C(=O)NC1CCNCC1 | -8.53
65 | Cc1ccc(OCCCC(=O)NCc2ccco2)cc1 | 53.7
66 | COc1ccc(OCCCC(=O)NCc2ccco2)cc1 | 56.7
67 | CC1CCN(C(=O)c2cc3c(=O)n4ccccc4nc3s2)CC1 | -10.7
68 | CCCCN(C)Cc1c(C)[nH]c2ccc(C)cc2c1=O | 3.45
69 | CC(CCc1ccccc1)NC(=O)c1ccc(F)cc1 (centres undefined) | 65.9
70 | CN(C)CCCN(C(=O)c1ccc(S(=O)(=O)N2CCCCC2)cc1)c1nc2cc3c(cc2s1)OCO3 | 20.6
71 | CC(C)c1ccc(/C=N/NC(=O)c2c(Cl)cnn2C)cc1 | -10.4
72 | CSCCOC(=O)COc1ccc(/C=N/NC(=O)c2nn(C)cc2Cl)cc1 | 75.7
73 | COc1cc(CN2CCN(Cc3ccc(SC)cc3)CC2)cc(OC)c1O | -26.9
74 | N/C(=N\N=C\c1cccs1)SC1CC(=O)N(c2cccc([N+](=O)[O-])c2)C1=O (centres undefined) | -1.1
